Test results: the supplement of paper PMC6555819

Columns and labels:
Experiment in all cases: PBM binding z-score (relative to random genomic background probes); higher = stronger binding; sequences stand for … in GC…GCGATTGACAGCGTAGAATGAAGG
[1] = test system: PPARg:RXRa DBDmut IVT, anti-RXR (DBD mutation: RXRa K156A/R161A, NR concentration 270 nM, RXRa partner concentration 90 nM)
Method in brief: (§1)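 Binding buffer was PBS pH 7.4 with 2% milk, 0.02% Triton X-100, 1 mM DTT, 0.2 mg/mL BSA and 0.4 mg/ml salmon testes DNA. In it, ligand-free nuclear receptor dimers were incubated 1 h on custom Agilent 4×180K protein-binding microarrays carrying double-stranded probes. Antibodies against each partner (one per run) detected binding, and z-scores were calculated against random background probes after regression normalization of scanned fluorescence.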

[2] = test system: PPARg:RXRa IVT, anti-PPARg (NR concentration 270 nM, RXRa partner concentration 90 nM)
Method in brief: as §1

[3] = test system: PPARg DBDmut:RXRa IVT, anti-PPARg (DBD mutation: PPARg1 K132A/R137A, NR concentration 270 nM, RXRa partner concentration 90 nM)
Method in brief: as §1

[4] = test system: PPARg DBDmut IVT, anti-PPARg (DBD mutation: PPARg1 K132A/R137A, NR concentration 270 nM)
Method in brief: as §1

[5] = test system: PPARg homodimer (NR concentration 180 nM)
Method in brief: as §1

[6] = test system: PXR:RXRa (NR concentration 270 nM, RXRa partner concentration 90 nM)
Method in brief: as §1

[7] = test system: PXR homodimer (NR concentration 270 nM)
Method in brief: as §1

[8] = test system: RARa:RXR (NR concentration 270 nM, RXRa partner concentration 90 nM)
Method in brief: as §1

[9] = test system: RARa homodimer (NR concentration 270 nM)
Method in brief: as §1

[10] = test system: RARb:RXRa (NR concentration 270 nM, RXRa partner concentration 90 nM)
Method in brief: as §1

Sequence | PBM binding z-score [1] | PBM binding z-score [2] | PBM binding z-score [3] | PBM binding z-score [4] | PBM binding z-score [5] | PBM binding z-score [6] | PBM binding z-score [7] | PBM binding z-score [8] | PBM binding z-score [9] | PBM binding z-score [10]
CCTACTGGGCCATCAGGTCAGTGATATCAACGTT | 4.12 | 4.95 | -0.457 | 0.096 | 0.501 | 0.376 | -0.631 | 0.801 | -0.59 | 1.77
AGAATTAGGTTAAGATCAGGGAAACAGAATACAT | 6.07 | 5.8 | 2.12 | 1.83 | 1.72 | 0.514 | 0.846 | 0.922 | 1.26 | 1.03
CCAGACAGGTGAAAGGTAACTCAGTCTGGTACGC | 2.07 | 3.2 | 0.403 | -0.0766 | 1.36 | 0.838 | 0.027 | 1.99 | 0.208 | 1.4
CTACCAAGGTGAAGAAGGTCGTTGATTACTATTC | 1.68 | 1.84 | 0.127 | -0.276 | 0.69 | 1.53 | 0.655 | 1.48 | 0.317 | 1.74
TCTTGTAGATCAATAGAGGTTAAGAGAGTGCGCT | 1.67 | 1.07 | 0.505 | 0.44 | 0.687 | 3.92 | 0.241 | 1.73 | 0.69 | 0.738
CGTCCAAGGTCATGGTCAGTGAAAGAGACTCGAA | 3.19 | 3.62 | 0.127 | 0.155 | 3.09 | 3.98 | 0.701 | 4.83 | 1.11 | 5.11
GCGACTGGGGCATCAGCAGGTCACCATAACTTAA | 4 | 4.06 | -0.0316 | -0.625 | 2.67 | 2.2 | 0.0166 | 3.04 | 0.0286 | 2.53
ATATGTAGGTTAGCTGGGGCCATTCAGACTAGGC | 6.72 | 5.67 | 1.64 | 1.69 | 1.13 | 2.87 | 0.538 | 1.33 | 0.314 | 1.21
TCTGCTAGGTCAACGATGGTCAGCTCATCTGCTA | 4 | 4.36 | 2.19 | -0.236 | 1.9 | 1.71 | -1.45 | 2.37 | -0.783 | 4.05
ATATGTAGGTTATCCGGTCATTCAGTTTGCGCAT | 7.35 | 6.98 | 1.53 | 1.86 | 0.982 | 1.65 | 1.86 | 1.65 | 0.474 | 2.19
ACTCGGAGGACAACGGTCAGAGCTACGCCAGTGA | 0.208 | 0.015 | -0.698 | -0.749 | -0.201 | -0.539 | -0.446 | -0.355 | 0.128 | 2
TCTATTAGTTGAAGGGCAATCGACGAGTCCGTTT | 2.4 | 0.352 | -0.193 | -0.223 | 0.916 | 0.833 | 0.904 | 0.162 | 0.81 | 1.24
CTCGAAAGGTCGGTTGAGGTGAGTATGCGGATAA | 0.239 | 1.05 | -0.43 | 0.0422 | 1.08 | 2.93 | 0.0767 | 2.11 | 0.202 | 3.01
TCAGACAGGTGTAGGTAACTCAGGTACGCAGTCG | 2.33 | 0.315 | 0.327 | -0.523 | 0.265 | 0.373 | 0.461 | 0.495 | 0.784 | 0.406
TAGCCTATGTCATTCAGGGGCCAGTATAGAAAGC | 0.367 | 0.511 | -0.0468 | 0.315 | -0.12 | -0.141 | -0.435 | 0.125 | -0.558 | 0.742
CCTCGGAGGACAACAGGGGGTCAGAGCTGCCAGA | -0.238 | 1.33 | 0.527 | 1.03 | 1.56 | 3.18 | 0.0814 | 3.3 | 0.607 | 2.71
GCTAGCAGGCCATTTGGGGCACTCAATGACGGGC | 1.12 | 0.8 | -0.58 | -1.74 | -0.698 | -0.594 | -0.802 | -0.159 | -1.06 | 0.199
TCTTGTAGATCAAGCAGGTCAAGAAAGCCTGAGT | 1.73 | 1.75 | 0.414 | -0.0194 | 0.82 | 1.7 | 0.497 | 1.91 | 0.192 | 1.79
GGAACTAGGGCAAGTTGATAGCAGAGTTTGATGG | 7.19 | 6.86 | 0.964 | 0.266 | 0.42 | 0.0404 | 0.803 | -0.0697 | -0.11 | 1.69
GCTGCTAGGTCAACTGATGGTCTGCTAAAGCTCG | 4.88 | 4.03 | 0.365 | -0.14 | 1.69 | 1.37 | -0.53 | 2.39 | 0.112 | 4.1
ACTAGCAGGCCAGGGGTCACTCAAGATTAGTCCG | 0.771 | 3.24 | 0.053 | 0.0858 | 2.99 | 5.13 | 0.401 | 5.58 | 1.68 | 3.85
TCATATAGGTAAAAAGTGAAAGTCGGTGTGGTAA | 4.48 | 2.54 | 1 | 0.168 | 0.986 | 0.581 | 0.658 | 0.666 | 0.947 | 0.366
CGTCCAAGGTCAGCAGGTCAGTTAAAGCGACGTG | 3.4 | 3.71 | -0.851 | -0.676 | 3.29 | 3.76 | 0.476 | 4.7 | 1.05 | 5.53
ATCTCTAGGTATGACTCAGTTCAGTGAAGAACGC | 0.262 | 0.638 | 0.456 | 1.61 | 0.371 | 0.877 | 1.49 | 0.389 | 0.624 | 0.243
